High-throughput results (PubChem)
Sampled rows, rich in hits. Any-hit rate of the full collection: about 3.6%.
CF NFkB inh = inhibitors of cystic fibrosis induced NF-kB | KKLEB NF-kB-GFP reporter, PAF-induced, GFP fluorescence overnight | 360,000 tested, 0.86% active | inhibition, % at 5 µM;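 active = at least 50% inhibition at 5 µM, scaled per plate between neutral and stimulator controls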;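 note: PAF is a Pseudomonas aeruginosa culture filtrate used as stimulus; plate controls were PAF-stimulated DMSO wells for no effect and unstimulated DMSO wells for full effect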
KKLEB tox = reduces viability of KKLEB cystic fibrosis airway cells; KKLEB CF airway cells viability, ATPlite luminescence, overnight; hits give low values; cells stimulated with P. aeruginosa culture filtrate; 360,000 tested, 0.36% active; AID 602141; activity change (cytotoxicity), % at 5 µM;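 active = corrected activity change at or below -50% at 5 µM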
Mdm2 MdmX PPI = inhibitors of human Mdm2/MdmX interaction. inhibition, % at 8 µM. SaOS-2 split-luciferase Mdm2/MdmX complementation, luminescence. 330,000 tested, 3% active. O15151+Q00987. AID 485346;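 active = inhibition of at least 50% at 8 µM in the primary screen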
Target sequence (O15151 whole entry, looked up): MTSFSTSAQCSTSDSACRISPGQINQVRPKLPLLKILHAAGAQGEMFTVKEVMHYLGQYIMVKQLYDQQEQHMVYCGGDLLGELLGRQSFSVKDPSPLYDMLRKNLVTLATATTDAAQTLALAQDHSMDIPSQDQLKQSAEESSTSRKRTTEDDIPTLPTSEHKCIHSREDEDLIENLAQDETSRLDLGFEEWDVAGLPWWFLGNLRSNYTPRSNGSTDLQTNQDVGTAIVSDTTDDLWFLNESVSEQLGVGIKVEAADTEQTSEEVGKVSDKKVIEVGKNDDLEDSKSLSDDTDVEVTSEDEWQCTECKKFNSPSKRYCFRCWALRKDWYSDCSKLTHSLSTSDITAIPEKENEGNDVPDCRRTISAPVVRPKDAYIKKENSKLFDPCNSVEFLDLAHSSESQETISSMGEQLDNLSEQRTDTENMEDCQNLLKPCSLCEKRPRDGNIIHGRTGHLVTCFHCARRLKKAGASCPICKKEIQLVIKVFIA
Target sequence (Q00987 whole entry, looked up): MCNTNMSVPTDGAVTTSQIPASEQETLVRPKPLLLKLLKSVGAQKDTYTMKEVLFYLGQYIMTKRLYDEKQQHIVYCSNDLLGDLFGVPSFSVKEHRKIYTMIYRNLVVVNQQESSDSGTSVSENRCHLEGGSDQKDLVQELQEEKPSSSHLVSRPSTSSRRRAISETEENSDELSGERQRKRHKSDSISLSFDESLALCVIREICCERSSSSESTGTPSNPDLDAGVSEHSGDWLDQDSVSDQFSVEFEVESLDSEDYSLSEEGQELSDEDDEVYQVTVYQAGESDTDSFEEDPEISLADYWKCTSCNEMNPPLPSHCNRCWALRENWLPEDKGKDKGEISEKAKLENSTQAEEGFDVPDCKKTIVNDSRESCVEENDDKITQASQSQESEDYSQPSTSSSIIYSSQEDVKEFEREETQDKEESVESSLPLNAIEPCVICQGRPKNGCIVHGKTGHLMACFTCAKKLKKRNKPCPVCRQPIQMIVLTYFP
Peg3 prom inh-1 = Peg3 promoter activity inhibition; inhibition, % at 20 µM; 360,000 tested, 1.7% active; HeLa PEG-Prom luciferase reporter, luminescence, overnight; AID 588405;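 active = inhibition of at least 50% at 20 µM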
HSP90 refold inh = inhibitors of HSP90 luciferase refolding in rabbit reticulocyte lysate | luciferase refolding luminescence, 3 h | inhibition, % at 5.6 µM | 290,000 tested, 0.91% active;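 active = inhibition above the screen-wide mean plus 3 SD, computed separately per campaign, cut at about 16% in these data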;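 note: 0% = DMSO wells and 100% = 60 µM geldanamycin wells; inhibitors lower the luminescence because luciferase stays unfolded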
LGR2 inh = inhibitors of bursicon-induced Drosophila LGR2 receptor cAMP signaling; HEK293 LGR2, CRE-luciferase, bursicon-stimulated, 4 h; 380,000 tested, 0.35% active; inhibition, % at 9.99 µM;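 active = drop in luminescence signal, shown as inhibition above about 50% in the replicate tests, limit read from the data, passing the limit was not always enough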;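 note: agonist challenge used bursicon conditioned medium at about half maximal strength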
HSP90 inh confirm = HSP90 inhibition, confirmation assay. shares compounds with HSP90 refold inh. inhibition, % at 5.9 µM. 2,300 tested, 64% active. rabbit reticulocyte lysate, luciferase refolding luminescence, 3 h; in the data active = inhibition above about 18%;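 note: 0% = vehicle wells and 100% = reference inhibitor wells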
FLuc counter-1 = counter-screen for HSP90 inhibitors: inhibitors of firefly luciferase | purified native firefly luciferase, luminescence | shares compounds with HSP90 refold inh | 2,300 tested, 48% active | inhibition, % at 5.9 µM;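 active = inhibition above the mean inhibition of all tested sample wells plus 3 SD, cut at about 10% in these data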;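 note: 0% = DMSO with luciferase and 100% = wells lacking luciferase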
Mdm2-MdmX conf = human Mdm2/MdmX binding inhibition, confirmed; shares compounds with Mdm2 MdmX PPI; luminescent assay; inhibition, % at 8 µM; 10,000 tested, 55% active
FLuc counter-2 = full-length luciferase inhibition in Mdm2/MdmX counter-screen. shares compounds with Mdm2 MdmX PPI. SaOS-2 full-length luciferase counterscreen, luminescence. inhibition, % at 8 µM. 6,200 tested, 77% active;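 active = mean inhibition at 8 µM reaching about 37%, which flags the compound as non-specific, limit read from the data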;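 note: p53-null SaOS-2 cells with luciferase driven by a doxycycline-inducible promoter; compound on cells about two nights before reading with doxycycline added after day one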
Peg3 prom inh-2 = Peg3 promoter inhibition confirmation; AID 602417; shares compounds with Peg3 prom inh-1; HeLa PEG-Prom luciferase reporter, luminescence, overnight; inhibition, % at 20 µM; 1,300 tested, 84% active;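 active = at 20 µM dose, 40% or more inhibition averaged across four replicates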
CF NFkB conf = CF NF-kB inhibition confirmation, single concentration; inhibition, % at 5 µM; KKLEB CF airway cells, PAF-induced NF-kB-GFP fluorescence, overnight; shares compounds with CF NFkB inh; 1,300 tested, 64% active; AID 602472;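 note: stimulus PAF is a Pseudomonas aeruginosa filtrate and not platelet activating factor; plate controls were DMSO wells with stimulus for no effect and unstimulated DMSO wells for full effect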
Active calls of the source: *; . = no result shown. Cut-off read from the data, not from the text of the source, unless noted: active = inhibition above about 40%; inactive = the rest.

SMILES	CF NFkB inh	KKLEB tox	Mdm2 MdmX PPI	Peg3 prom inh-1	HSP90 refold inh	LGR2 inh	HSP90 inh confirm	FLuc counter-1	Mdm2-MdmX conf	FLuc counter-2	others
Nc1cc(Cl)cc2c1-c1ccc(Cl)cc1C2O (stereo not drawn)	-83	12	.	-52	.	-23	.	.	.	.
CN(Cc1cc([N+](=O)[O-])c2cccnc2c1O)C1CCCCC1	.	.	4	.	-3	.	.	.	.	.
O=C(Nc1ccc2ccccc2c1)c1ccccc1O	52*	-18	25	-74	39*	76*	54*	46*	.	.	CF NFkB conf=79*
COc1ccc2cc3c(N)nn(C(=O)c4ccc(Cl)c([N+](=O)[O-])c4)c3nc2c1	65*	-7	83*	-1	-5	.	.	.	88*	57*	CF NFkB conf=39
O=C(NCc1ccco1)c1nc2c(nnn2Cc2ccccc2Cl)c(=O)[nH]1	90*	-49	88*	94*	2	93*	.	.	93*	21	CF NFkB conf=100*
Cc1ccc2nc(NC(=O)c3ccco3)sc2c1	-13	-23	26	69*	45*	.	83*	79*	.	.	Peg3 prom inh-2=31
O=C(CN1C(=O)c2ccccc2S1(=O)=O)c1ccc2c(c1)OCCO2	6	-4	98*	108*	57*	103*	68*	-8	99*	56*	Peg3 prom inh-2=96*
O=C(C[C@H]1C[C@@H]2c3cc(NC(=O)Nc4ccccc4F)ccc3O[C@@H]2[C@H](CO)O1)NC1CCCC1	.	.	.	.	.	15	.	.	.	.
Cc1c(-c2ccccc2)oc2c(C(=O)N3CCN(c4ccc([N+](=O)[O-])cc4)CC3)cccc2c1=O	82*	-20	67*	2	21*	43	10	1	77*	51*	CF NFkB conf=82*
CCc1ccc(C(=O)C(C)OC(=O)Cn2[nH]c(=O)c3ccccc3c2=O)cc1 (stereo not drawn)	-10	4	-21	11	.	9	.	.	.	.
Cc1ccc(-c2nnc(SCC(=O)Nc3ccccc3F)o2)cc1	-11	-22	80*	89*	54*	57*	31*	29*	67*	33	Peg3 prom inh-2=85*
C[C@@H](C(=O)Nc1ccc2c(c1)OCCO2)n1c(=O)[nH]c2ccccc2c1=O	6	-14	62*	50*	54*	16	66*	69*	81*	76*	Peg3 prom inh-2=51*
CCC(=NCCc1c(C)[nH]c2ccc(C)cc12)C1=C(O)CC(c2ccccc2)CC1=O (stereo not drawn)	57*	-20	67*	22	1	-2	.	.	61*	70*	CF NFkB conf=78*
N#C/C(=C\c1ccccc1C(F)(F)F)C(=O)Nc1ccccc1	-30	-7	-12	-1	-4	19	.	.	.	.
COc1ccc(S(=O)(=O)N2c3ccc(F)cc3CCC2C)cc1 (stereo not drawn)	50*	-5	59*	8	.	22	.	.	63*	97*	CF NFkB conf=83*
CCNS(=O)(=O)c1cc(OC)c(Cl)cc1OC	-19	-4	4	5	0	-2	.	.	.	.
O=C(C[C@@H]1C[C@@H]2c3cc(NS(=O)(=O)c4ccc(F)cc4)ccc3O[C@@H]2[C@H](CO)O1)NCCc1ccccc1	.	.	.	.	.	-4	.	.	.	.
COc1ccc(S(=O)(=O)N(C)C[C@@H]2Oc3c(NS(C)(=O)=O)cccc3C(=O)N([C@@H](C)CO)C[C@@H]2C)cc1	.	.	.	.	.	12	.	.	.	.
COc1ccccc1N(Cc1ccccc1)S(=O)(=O)c1cccc(C(=O)Nc2cc(C)ccn2)c1	-8	-10	68*	-62	38*	55*	58*	41*	56*	160*
